Experimental data from article PMC7862700, “An all-to-all approach to the identification of sequence-specific readers for epigenetic DNA modifications on cytosine”.

Legend:
Test in all cases: DAPPL (digital affinity profiling via proximity ligation, sequencing); 10 mM Tris-HCl pH 7.5, 50 mM NaCl, 1 mM DTT, 4% glycerol, room temperature, 30 min; GST-TFs on glutathione beads, 16-mer random dsDNA library, 0.1% formaldehyde crosslink after washing; high values mean tight binding
[1] = molecular target: T1, FLI1 (Homo sapiens, UniProt Q01543 1-452); settings: protein: recombinant; tags: N-terminal GST; dsDNA, one strand shown
T1 sequence: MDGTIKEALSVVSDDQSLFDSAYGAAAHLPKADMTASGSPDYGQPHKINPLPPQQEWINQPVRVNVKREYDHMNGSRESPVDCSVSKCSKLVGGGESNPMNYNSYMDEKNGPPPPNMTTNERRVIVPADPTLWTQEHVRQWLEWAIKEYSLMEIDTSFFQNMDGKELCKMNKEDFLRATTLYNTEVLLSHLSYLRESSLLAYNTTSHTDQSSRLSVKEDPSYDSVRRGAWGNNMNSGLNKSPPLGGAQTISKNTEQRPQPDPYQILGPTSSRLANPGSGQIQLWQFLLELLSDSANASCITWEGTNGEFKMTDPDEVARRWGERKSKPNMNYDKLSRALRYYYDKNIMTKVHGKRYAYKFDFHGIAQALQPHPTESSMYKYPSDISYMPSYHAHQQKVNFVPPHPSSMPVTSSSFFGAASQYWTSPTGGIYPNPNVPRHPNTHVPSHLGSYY
Procedure, shortened: (§1)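 Beads coated with glutathione captured GST-fused human transcription factors that had been expressed in yeast, and the factors were then given DNA barcodes and pooled with a tag-only sample. The pools were incubated with 200 nmole of a random double-stranded 16-mer DNA library in Tris/NaCl/DTT/glycerol buffer for 30 min at room temperature, washed, crosslinked with 0.1% formaldehyde and proximity-ligated with BsaI/T4 ligase at 37 °C for 1 h. PCR amplification and Illumina NextSeq500 sequencing came last. Binding signal is each hexamer's read frequency for a factor divided by its frequency for the tag-only sample.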

[2] = molecular target: T2, ELK1 (Homo sapiens, UniProt P19419 1-428); settings: protein: recombinant; tags: N-terminal GST; dsDNA, one strand shown
T2 sequence: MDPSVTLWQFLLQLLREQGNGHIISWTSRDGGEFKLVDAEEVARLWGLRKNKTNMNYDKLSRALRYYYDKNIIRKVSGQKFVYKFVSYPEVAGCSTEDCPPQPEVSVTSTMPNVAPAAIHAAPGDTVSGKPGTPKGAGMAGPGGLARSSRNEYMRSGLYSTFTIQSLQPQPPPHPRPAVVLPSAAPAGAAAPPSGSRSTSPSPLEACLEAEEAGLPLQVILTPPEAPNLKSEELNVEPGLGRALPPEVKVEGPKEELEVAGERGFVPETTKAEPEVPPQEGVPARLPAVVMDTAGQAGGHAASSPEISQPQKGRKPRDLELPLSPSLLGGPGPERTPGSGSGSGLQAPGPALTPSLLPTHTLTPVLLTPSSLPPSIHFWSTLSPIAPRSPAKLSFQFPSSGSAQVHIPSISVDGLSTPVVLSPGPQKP
Procedure, shortened: as §1

[3] = molecular target: T3, GABPA (Homo sapiens, UniProt Q06546 1-454); settings: protein: recombinant; tags: N-terminal GST; dsDNA, one strand shown
T3 sequence: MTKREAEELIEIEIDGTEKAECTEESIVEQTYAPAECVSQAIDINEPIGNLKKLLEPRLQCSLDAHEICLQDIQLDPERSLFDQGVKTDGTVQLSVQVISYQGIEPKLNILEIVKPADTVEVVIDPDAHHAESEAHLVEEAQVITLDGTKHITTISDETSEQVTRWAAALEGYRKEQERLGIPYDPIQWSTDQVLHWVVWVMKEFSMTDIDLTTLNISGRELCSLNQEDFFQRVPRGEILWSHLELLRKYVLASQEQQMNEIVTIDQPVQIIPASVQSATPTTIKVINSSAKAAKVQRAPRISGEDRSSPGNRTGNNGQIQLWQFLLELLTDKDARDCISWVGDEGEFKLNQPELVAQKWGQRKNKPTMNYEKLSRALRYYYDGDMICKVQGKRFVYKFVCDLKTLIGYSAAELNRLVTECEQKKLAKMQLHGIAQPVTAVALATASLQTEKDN
Procedure, shortened: as §1

[4] = molecular target: T4, ERG (Homo sapiens, UniProt P11308 1-479); settings: protein: recombinant; tags: N-terminal GST; dsDNA, one strand shown
T4 sequence: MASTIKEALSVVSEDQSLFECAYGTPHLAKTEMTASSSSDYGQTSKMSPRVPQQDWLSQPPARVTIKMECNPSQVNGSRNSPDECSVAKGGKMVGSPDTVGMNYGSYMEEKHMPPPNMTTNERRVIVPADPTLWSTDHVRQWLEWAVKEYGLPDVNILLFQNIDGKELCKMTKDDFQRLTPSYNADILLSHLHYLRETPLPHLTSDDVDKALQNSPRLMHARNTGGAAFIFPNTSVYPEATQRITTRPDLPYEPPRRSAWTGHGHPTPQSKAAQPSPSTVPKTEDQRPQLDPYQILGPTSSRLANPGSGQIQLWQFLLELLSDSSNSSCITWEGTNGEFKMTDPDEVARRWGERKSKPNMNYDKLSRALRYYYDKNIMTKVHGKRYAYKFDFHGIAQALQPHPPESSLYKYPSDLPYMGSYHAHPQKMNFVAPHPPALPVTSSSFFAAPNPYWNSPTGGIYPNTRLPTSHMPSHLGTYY
Procedure, shortened: as §1

[5] = molecular target: ELF1 (Homo sapiens, UniProt P32519 1-619); settings: protein: recombinant; tags: N-terminal GST; dsDNA, one strand shown
Procedure, shortened: as §1

[6] = molecular target: T5, EHF (Homo sapiens, UniProt Q9NZC4 1-300); settings: protein: recombinant; tags: N-terminal GST; dsDNA, one strand shown
T5 sequence: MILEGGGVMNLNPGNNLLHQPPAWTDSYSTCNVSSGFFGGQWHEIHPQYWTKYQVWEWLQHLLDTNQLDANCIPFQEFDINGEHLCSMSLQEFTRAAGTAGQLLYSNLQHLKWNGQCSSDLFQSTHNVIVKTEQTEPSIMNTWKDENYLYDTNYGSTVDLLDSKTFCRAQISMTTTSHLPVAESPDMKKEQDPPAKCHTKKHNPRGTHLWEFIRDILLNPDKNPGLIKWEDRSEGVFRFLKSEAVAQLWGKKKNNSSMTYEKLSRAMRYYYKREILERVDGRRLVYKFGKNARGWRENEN
Procedure, shortened: as §1

[7] = molecular target: SPI1 (Homo sapiens, UniProt P17947 1-270); settings: protein: recombinant; tags: N-terminal GST; dsDNA, one strand shown
Procedure, shortened: as §1

[8] = molecular target: SPIB (Homo sapiens, UniProt Q01892 1-262); settings: protein: recombinant; tags: N-terminal GST; dsDNA, one strand shown
Procedure, shortened: as §1

[9] = molecular target: T6, ELK3 (Homo sapiens, UniProt P41970 1-407); settings: protein: recombinant; tags: N-terminal GST; dsDNA, one strand shown
T6 sequence: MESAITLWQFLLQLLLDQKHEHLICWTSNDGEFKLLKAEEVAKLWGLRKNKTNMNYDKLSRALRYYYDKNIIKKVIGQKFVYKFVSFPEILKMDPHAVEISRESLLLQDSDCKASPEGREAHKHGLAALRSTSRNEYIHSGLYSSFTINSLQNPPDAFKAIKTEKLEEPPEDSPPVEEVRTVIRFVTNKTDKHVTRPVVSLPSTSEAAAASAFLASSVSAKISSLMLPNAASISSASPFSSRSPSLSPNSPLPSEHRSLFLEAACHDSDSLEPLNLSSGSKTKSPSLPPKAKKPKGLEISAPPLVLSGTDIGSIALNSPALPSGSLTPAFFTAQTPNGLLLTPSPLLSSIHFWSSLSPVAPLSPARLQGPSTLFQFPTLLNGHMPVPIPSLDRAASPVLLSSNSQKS
Procedure, shortened: as §1

[10] = molecular target: T7, FEV (Homo sapiens, UniProt Q99581 1-238); settings: protein: recombinant; tags: N-terminal GST; dsDNA, one strand shown
T7 sequence: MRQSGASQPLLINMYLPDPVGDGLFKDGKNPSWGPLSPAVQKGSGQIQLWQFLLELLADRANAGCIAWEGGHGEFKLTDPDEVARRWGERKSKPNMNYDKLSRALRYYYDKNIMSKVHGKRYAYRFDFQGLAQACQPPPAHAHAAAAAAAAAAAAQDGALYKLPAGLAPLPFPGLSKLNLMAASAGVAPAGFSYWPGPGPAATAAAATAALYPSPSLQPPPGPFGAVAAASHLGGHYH
Procedure, shortened: as §1

[11] = molecular target: ETV5 (Homo sapiens, UniProt P41161 1-510); settings: protein: recombinant; tags: N-terminal GST; dsDNA, one strand shown
Procedure, shortened: as §1

[12] = molecular target: HSF1 (Homo sapiens, UniProt Q00613 1-529); settings: protein: recombinant; tags: N-terminal GST; chain copies: 3; dsDNA, one strand shown
Procedure, shortened: as §1

[13] = molecular target: T8, SPIC (Homo sapiens, UniProt Q8N5J4 1-248); settings: protein: recombinant; tags: N-terminal GST; dsDNA, one strand shown
T8 sequence: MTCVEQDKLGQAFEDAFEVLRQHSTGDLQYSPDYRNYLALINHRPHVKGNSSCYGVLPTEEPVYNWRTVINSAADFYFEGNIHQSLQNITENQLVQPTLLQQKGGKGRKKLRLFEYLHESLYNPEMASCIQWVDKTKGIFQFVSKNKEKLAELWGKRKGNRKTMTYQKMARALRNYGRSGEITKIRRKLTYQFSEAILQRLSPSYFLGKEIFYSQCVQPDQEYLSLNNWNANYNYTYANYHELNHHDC
Procedure, shortened: as §1

[14] = molecular target: ELF4 (Homo sapiens, UniProt Q99607 1-663); settings: protein: recombinant; tags: N-terminal GST; dsDNA, one strand shown
Procedure, shortened: as §1

[15] = molecular target: T9, ELK4 (Homo sapiens, UniProt P28324-2 1-405); settings: protein: recombinant; tags: N-terminal GST; dsDNA, one strand shown
T9 sequence: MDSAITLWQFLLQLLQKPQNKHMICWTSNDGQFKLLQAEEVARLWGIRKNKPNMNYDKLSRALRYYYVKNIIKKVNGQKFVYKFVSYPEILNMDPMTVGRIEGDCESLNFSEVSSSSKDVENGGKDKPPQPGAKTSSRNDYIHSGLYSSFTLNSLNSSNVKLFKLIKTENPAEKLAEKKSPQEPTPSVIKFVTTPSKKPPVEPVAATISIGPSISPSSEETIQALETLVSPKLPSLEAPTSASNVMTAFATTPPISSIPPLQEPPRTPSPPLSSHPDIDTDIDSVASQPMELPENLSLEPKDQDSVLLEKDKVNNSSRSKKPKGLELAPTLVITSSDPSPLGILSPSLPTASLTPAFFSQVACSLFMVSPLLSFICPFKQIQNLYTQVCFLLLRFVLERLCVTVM
Procedure, shortened: as §1

[16] = molecular target: T10, ETV2 (Homo sapiens, UniProt O00321 1-342); settings: protein: recombinant; tags: N-terminal GST; dsDNA, one strand shown
T10 sequence: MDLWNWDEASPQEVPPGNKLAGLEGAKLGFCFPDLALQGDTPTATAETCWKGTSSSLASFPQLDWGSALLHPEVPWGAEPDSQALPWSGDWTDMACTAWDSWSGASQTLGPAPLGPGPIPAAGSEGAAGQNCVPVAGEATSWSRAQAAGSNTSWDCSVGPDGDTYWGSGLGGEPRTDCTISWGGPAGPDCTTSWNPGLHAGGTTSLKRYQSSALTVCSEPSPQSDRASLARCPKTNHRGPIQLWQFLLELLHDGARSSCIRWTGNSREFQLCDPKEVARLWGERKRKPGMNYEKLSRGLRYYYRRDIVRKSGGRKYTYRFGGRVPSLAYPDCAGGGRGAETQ
Procedure, shortened: as §1

[17] = molecular target: T11, ELF3 (Homo sapiens, UniProt P78545 1-371); settings: protein: recombinant; tags: N-terminal GST; dsDNA, one strand shown
T11 sequence: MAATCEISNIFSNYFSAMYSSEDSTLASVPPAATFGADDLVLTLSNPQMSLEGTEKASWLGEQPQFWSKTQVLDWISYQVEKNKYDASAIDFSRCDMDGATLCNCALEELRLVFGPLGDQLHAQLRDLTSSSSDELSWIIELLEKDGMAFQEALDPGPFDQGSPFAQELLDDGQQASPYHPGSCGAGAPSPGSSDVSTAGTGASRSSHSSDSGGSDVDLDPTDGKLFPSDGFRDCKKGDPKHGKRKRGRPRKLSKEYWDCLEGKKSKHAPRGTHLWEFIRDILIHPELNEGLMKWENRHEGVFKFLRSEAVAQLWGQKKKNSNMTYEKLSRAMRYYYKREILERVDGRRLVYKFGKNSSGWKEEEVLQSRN
Procedure, shortened: as §1

[18] = molecular target: CRX (Homo sapiens, UniProt O43186 1-299); settings: protein: recombinant; tags: N-terminal GST; dsDNA, one strand shown
Procedure, shortened: as §1

[19] = molecular target: ETV1 (Homo sapiens, UniProt P50549 1-477); settings: protein: recombinant; tags: N-terminal GST; dsDNA, one strand shown
Procedure, shortened: as §1

ELF1, sequence (P32519 whole entry): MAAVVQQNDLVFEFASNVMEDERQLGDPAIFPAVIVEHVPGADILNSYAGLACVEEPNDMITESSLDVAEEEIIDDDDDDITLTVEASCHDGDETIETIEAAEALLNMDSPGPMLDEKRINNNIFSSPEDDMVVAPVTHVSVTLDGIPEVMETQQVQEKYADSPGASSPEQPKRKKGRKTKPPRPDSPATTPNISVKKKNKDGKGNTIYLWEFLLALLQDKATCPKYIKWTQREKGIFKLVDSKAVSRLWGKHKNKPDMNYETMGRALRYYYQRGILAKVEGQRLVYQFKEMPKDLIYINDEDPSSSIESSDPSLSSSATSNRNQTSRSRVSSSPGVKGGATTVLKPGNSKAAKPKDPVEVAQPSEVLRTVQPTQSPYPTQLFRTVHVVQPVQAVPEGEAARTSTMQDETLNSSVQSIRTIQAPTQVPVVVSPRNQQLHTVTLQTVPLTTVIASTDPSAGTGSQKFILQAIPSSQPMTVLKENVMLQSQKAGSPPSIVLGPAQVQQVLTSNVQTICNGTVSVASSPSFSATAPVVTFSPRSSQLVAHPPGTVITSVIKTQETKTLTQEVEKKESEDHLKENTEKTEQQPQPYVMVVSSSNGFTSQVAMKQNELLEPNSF
ELF4, sequence (Q99607 whole entry): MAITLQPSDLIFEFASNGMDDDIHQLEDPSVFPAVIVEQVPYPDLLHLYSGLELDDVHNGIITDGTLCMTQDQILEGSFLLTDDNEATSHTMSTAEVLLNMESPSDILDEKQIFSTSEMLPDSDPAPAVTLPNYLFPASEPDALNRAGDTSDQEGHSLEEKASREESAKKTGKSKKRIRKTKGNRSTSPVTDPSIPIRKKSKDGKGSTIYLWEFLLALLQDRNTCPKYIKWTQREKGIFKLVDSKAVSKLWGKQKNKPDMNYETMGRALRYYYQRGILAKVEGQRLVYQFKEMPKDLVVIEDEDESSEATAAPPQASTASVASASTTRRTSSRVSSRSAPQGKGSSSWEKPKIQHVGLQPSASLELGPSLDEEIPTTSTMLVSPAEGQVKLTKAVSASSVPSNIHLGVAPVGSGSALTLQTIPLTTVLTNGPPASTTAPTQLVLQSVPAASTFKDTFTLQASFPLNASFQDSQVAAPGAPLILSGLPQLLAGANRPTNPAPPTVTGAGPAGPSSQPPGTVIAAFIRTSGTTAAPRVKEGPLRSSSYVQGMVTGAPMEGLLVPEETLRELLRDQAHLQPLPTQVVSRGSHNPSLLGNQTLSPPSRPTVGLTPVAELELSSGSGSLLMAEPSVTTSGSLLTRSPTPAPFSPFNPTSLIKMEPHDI
SPIB, sequence (Q01892 whole entry): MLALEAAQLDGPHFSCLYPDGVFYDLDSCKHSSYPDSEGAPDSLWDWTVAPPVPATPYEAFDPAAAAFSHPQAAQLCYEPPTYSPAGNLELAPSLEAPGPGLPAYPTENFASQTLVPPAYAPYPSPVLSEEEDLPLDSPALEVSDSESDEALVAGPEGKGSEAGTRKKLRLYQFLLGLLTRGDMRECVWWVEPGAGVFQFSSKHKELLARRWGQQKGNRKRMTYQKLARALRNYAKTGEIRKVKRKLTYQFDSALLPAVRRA
ETV5, sequence (P41161 whole entry): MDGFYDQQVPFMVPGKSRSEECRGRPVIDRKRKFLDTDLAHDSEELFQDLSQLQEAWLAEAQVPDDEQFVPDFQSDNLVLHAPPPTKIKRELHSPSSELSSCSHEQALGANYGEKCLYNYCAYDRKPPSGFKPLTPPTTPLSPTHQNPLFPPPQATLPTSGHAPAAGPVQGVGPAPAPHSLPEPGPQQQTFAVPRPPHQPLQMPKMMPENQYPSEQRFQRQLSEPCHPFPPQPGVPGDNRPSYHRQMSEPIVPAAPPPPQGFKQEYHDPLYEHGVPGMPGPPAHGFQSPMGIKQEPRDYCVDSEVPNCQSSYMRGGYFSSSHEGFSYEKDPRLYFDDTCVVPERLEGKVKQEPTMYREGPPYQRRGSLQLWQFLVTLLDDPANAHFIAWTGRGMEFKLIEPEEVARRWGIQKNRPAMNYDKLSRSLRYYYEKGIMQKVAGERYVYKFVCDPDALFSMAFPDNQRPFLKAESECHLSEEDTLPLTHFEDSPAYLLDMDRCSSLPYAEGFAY
HSF1, sequence (Q00613 whole entry): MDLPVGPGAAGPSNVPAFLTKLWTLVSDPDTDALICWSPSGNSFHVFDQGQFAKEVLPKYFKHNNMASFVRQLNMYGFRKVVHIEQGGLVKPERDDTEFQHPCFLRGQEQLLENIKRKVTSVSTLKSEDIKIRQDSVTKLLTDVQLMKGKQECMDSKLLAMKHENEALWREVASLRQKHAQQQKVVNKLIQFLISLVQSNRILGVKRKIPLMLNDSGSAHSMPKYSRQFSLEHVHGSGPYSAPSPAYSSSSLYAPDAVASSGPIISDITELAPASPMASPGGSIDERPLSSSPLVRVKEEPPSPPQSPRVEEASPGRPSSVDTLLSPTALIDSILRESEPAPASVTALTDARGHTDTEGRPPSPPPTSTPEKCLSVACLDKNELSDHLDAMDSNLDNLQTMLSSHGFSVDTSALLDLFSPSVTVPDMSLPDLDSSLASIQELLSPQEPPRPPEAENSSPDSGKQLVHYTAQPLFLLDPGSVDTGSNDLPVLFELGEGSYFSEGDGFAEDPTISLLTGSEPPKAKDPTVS
ETV1, sequence (P50549 whole entry): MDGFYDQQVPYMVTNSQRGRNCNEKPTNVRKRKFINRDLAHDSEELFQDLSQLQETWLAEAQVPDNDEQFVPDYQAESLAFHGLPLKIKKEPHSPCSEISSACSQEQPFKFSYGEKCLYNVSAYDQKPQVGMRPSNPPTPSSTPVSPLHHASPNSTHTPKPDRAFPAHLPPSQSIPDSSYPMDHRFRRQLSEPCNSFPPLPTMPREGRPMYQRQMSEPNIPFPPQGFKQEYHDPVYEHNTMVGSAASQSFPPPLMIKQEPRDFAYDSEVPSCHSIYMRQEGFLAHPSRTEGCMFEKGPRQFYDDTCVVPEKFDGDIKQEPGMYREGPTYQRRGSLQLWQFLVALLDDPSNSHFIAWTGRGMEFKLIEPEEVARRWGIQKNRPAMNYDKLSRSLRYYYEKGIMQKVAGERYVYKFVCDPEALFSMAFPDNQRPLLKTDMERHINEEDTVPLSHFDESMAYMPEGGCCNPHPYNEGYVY
CRX, sequence (O43186 whole entry): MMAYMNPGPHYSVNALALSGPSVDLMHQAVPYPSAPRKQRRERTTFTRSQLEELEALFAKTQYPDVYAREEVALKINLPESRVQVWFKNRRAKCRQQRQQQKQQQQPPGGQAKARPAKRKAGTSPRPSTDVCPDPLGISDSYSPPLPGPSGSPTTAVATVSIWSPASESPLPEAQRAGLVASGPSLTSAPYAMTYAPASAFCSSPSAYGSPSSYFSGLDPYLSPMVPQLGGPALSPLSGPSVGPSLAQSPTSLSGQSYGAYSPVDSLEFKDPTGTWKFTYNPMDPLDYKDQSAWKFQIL

CTAAGC
binding signal [1]: 1.09 fold enrichment (6-mer frequency, TF over GST control)
binding signal [2]: 1.06 fold enrichment (6-mer frequency, TF over GST control)
binding signal [3]: 1.08 fold enrichment (6-mer frequency, TF over GST control)
binding signal [4]: 1.11 fold enrichment (6-mer frequency, TF over GST control)
binding signal [5]: 1.15 fold enrichment (6-mer frequency, TF over GST control)
binding signal [6]: 1.14 fold enrichment (6-mer frequency, TF over GST control)
binding signal [7]: 1.03 fold enrichment (6-mer frequency, TF over GST control)
binding signal [8]: 1.16 fold enrichment (6-mer frequency, TF over GST control)
binding signal [9]: 1.03 fold enrichment (6-mer frequency, TF over GST control)
binding signal [10]: 1.05 fold enrichment (6-mer frequency, TF over GST control)
binding signal [11]: 1.05 fold enrichment (6-mer frequency, TF over GST control)
binding signal [12]: 1.56 fold enrichment (6-mer frequency, TF over GST control)
binding signal [13]: 1.08 fold enrichment (6-mer frequency, TF over GST control)
binding signal [14]: 1.09 fold enrichment (6-mer frequency, TF over GST control)
binding signal [15]: 1.16 fold enrichment (6-mer frequency, TF over GST control)
binding signal [16]: 1.17 fold enrichment (6-mer frequency, TF over GST control)
binding signal [17]: 1.12 fold enrichment (6-mer frequency, TF over GST control)
binding signal [18]: 2.45 fold enrichment (6-mer frequency, TF over GST control)
binding signal [19]: 1.06 fold enrichment (6-mer frequency, TF over GST control)
